Screens deposited in PubChem by National Center for Advancing Translational Sciences (NCATS).
An excerpt weighted towards active compounds, which were near 12% of everything screened.
Lassa entry inh: blocks Lassa virus binding to or entry into cells; Lassa virus pseudotype entry inhibition, cell reporter; Potency, µM (doses to about 37.9 µM), usual class: inhibitors; 300,000 compounds, 1.2% hits; calls by dose curve; tested in HEK293 cells; further: nearly all actives have a fitted effect of over 50% in size
Marburg entry inh: Marburg virus entry inhibition; AID 540276; Marburg virus pseudotyped entry inhibition, cell reporter; Potency, µM (top dose mostly 37.8 µM), hits mostly inhibitors; 300,000 compounds, 1.8% hits; calls by dose curve; tested in HEK293 cells
CHX counter: counter-screen for Shiga toxin inhibitors: cycloheximide protein synthesis inhibition | cell reporter, cycloheximide protein synthesis inhibition counterscreen | max response, % | 300,000 compounds, 12% hits; in the data active means max response mostly above about 13%, no sharp cut-off; inactive means mostly below about 14%; further: read at 38.3 µM for the half of the compounds with a filed dose
Shiga inhibitor: inhibitors of Shiga toxin in Vero cells; AID 2315; inhibition, % at 38.7 µM; Vero cells, Shiga toxin protein synthesis inhibition reporter; 290,000 compounds, 9.2% hits; in the data active means inhibition mostly above about 28%, no sharp cut-off; inactive means mostly below about 43%
Each line names hits and unclear results; the compound was inactive in the other large screens.

O=C1CC(c2ccccc2)CC(O)=C1C=Nc1ccccc1 (centres undefined)	Lassa entry inh inconclusive, CHX counter 30.3, Shiga inhibitor 92.3
COc1ccc(OCCn2c(NC(=O)c3ccc(OC)cc3)nc3ccccc32)cc1	none (no result: CHX counter, Shiga inhibitor)
CC(C)CNC(=O)C(=O)NCC1OCCCN1S(=O)(=O)c1cccs1 (centres undefined)	none (no result: Lassa entry inh, Marburg entry inh)
COc1ccc(NC(=O)c2ccc(CN3CCN(c4ccccc4)CC3)cc2)cc1OC	Lassa entry inh inconclusive, Marburg entry inh 10µM
C/C(=C\C(=S)Nc1ccccc1)Nc1ccccc1	none
COc1cccc(NC(=O)Cc2csc(COc3cccc(C)c3)n2)c1	none (no result: CHX counter, Shiga inhibitor)
CSc1ccccc1OCc1cc(C(=O)NCc2ccc(C)s2)no1	CHX counter 23, Shiga inhibitor 41
O=C(N/N=C/c1ccc2c(c1)OCO2)c1ccc2c(c1)OCCO2	Lassa entry inh inconclusive, Marburg entry inh inconclusive, CHX counter 55, Shiga inhibitor 64
O=C(NCc1ccncc1)Nc1ccc(F)cc1	none
O=C(O)CC(c1ccccc1)N1C(=O)c2cccc([N+](=O)[O-])c2C1=O (centres undefined)	none (no result: Lassa entry inh, Marburg entry inh)
Cc1ccc2scc(N3CCCCC3C)c(=O)c2c1 (centres undefined)	none (no result: Marburg entry inh, CHX counter, Shiga inhibitor)
Cc1cccc(CSc2ncc(Cl)c(C(=O)Nc3nc4ccc(F)cc4s3)n2)c1	none (no result: CHX counter, Shiga inhibitor)
CN(C)c1nc(F)c(F)c(S(=O)(=O)c2ccccc2)c1F	Lassa entry inh inconclusive, Marburg entry inh inconclusive
COc1cccc(-c2nn3c(=O)cc(CN4CCN(S(=O)(=O)c5ccc(C)cc5)CC4)nc3s2)c1	none (no result: Marburg entry inh, CHX counter, Shiga inhibitor)
Cc1ccc(N(C(=O)Cc2cccs2)C(C(=O)NC2CCCCC2)c2ccccn2)cc1C (centres undefined)	Lassa entry inh inconclusive, Shiga inhibitor 32
O=C(c1cc(COc2ccc(F)cc2Cl)on1)N1CCSCC1	Marburg entry inh inconclusive, CHX counter 62, Shiga inhibitor 67
COc1ccc(-c2cc(C(F)(F)F)n3nc(C(=O)NCCCn4ccnc4)cc3n2)cc1	CHX counter 23
COc1cccc(-c2cc(C(=O)Nc3ccccc3SC)no2)c1	Marburg entry inh inconclusive, CHX counter 36.2, Shiga inhibitor 34.8
Cc1cc(C)c2c(N)c(C(=O)c3cccc(Cl)c3)sc2n1	none
COc1ccc(/C=C2\CCn3c2nc2ccccc2c3=O)cc1OC	CHX counter 28 (no result: Lassa entry inh, Marburg entry inh)
CC(C)c1ccc(NC(=O)COc2ccccn2)cc1	Marburg entry inh inconclusive, CHX counter 45, Shiga inhibitor 84
COc1ccc(CNC(=O)CN(C)c2nn3c(=O)cc(C)nc3s2)cc1	none (no result: CHX counter, Shiga inhibitor)
CC12OC1C1(O)CCCC1=CC2=O (centres undefined)	none (no result: Lassa entry inh, Marburg entry inh)
O=C(CSc1nccn1Cc1ccco1)Nc1ccccc1F	Lassa entry inh inconclusive, CHX counter 29.9
Cc1cn2c(=O)cc(COC(=O)c3cccc(NC(=O)c4ccccc4Cl)c3)nc2s1	none (no result: Marburg entry inh, CHX counter, Shiga inhibitor)
CCCN1CCC(=O)N(C(CSc2ccc(OC)cc2)c2ccccc2)CC1 (centres undefined)	CHX counter 42, Shiga inhibitor 156 (no result: Lassa entry inh, Marburg entry inh)
CCOc1cc(/C=C2\CN(C)C/C(=C\c3ccc(O)c(OCC)c3)C2=O)ccc1O	Lassa entry inh inconclusive, Marburg entry inh inconclusive, CHX counter 27.3
CN(c1ccc(OCC(=O)N2CCN(c3ccc(F)cc3)CC2)cc1)S(=O)(=O)c1cccs1	Lassa entry inh inconclusive, Marburg entry inh 8.91µM
O=C(Nc1ccc(N2CCN(C(=O)c3ccccc3)CC2)cc1)c1cccs1	Lassa entry inh inconclusive
c1ccc(CSc2nnc3ccc(-c4cccs4)nn23)nc1	Shiga inhibitor 61 (no result: Lassa entry inh, Marburg entry inh)
COc1ccc(CNC(=O)c2cc(-c3ccc(OC)c(OC)c3)nc3n[nH]c(-c4ccc(C)cc4)c23)cc1	none (no result: Marburg entry inh, CHX counter, Shiga inhibitor)
O=C(O)Cn1cc(/C=C2/NC(=O)N(c3ccc(Cl)cc3)C2=O)c2ccccc21	none (no result: Lassa entry inh, Marburg entry inh)
COc1cccc(Sc2nc(-c3ccccc3)ncc2S(C)(=O)=O)c1	CHX counter 31, Shiga inhibitor 50 (no result: Lassa entry inh, Marburg entry inh)
COc1cc2c3c(c1)c(C1=NC(=S)NC1=O)c(O)n3C(C)(C)C=C2C	CHX counter 21.1
COc1ccc2oc(C(=O)C3CC3)c(N)c2c1	CHX counter 43, Shiga inhibitor 131
Cc1ccc(N(C)C(=O)N2CCN(S(=O)(=O)c3ccc(C)cc3)CC2)cc1	none (no result: Lassa entry inh)
NC1=NC(c2ccccc2)N=C(Nc2ccccc2)N1 (centres undefined)	CHX counter 14 (no result: Lassa entry inh, Marburg entry inh)
O=C(CSc1nc(COc2ccccc2)nc2ccccc12)NC1CCCC1	none
COc1cc(/C=N/NC(=O)c2cc(-c3cccc(OC(C)C)c3)nc3ccccc23)ccc1O	Lassa entry inh 3.55µM, Marburg entry inh 3.55µM (no result: CHX counter, Shiga inhibitor)
O=C(CC1C(=O)N(c2ccccc2)C(=O)N1Cc1ccc2c(c1)OCO2)Nc1ccccc1 (centres undefined)	none (no result: CHX counter, Shiga inhibitor)
